The nature of experiment [1]: Nuclear factor erythroid 2-related factor 2/antioxidant responsive element (Nrf2/ARE) small molecule agonists: qHTS cell viability counter screen in human keratinocytes (AID 1919968; active = well fitted curve in the direction sought with a large enough effect in the repeat runs; an effect the other way counts as inactive or inconclusive; note: nearly all actives have a fitted effect of over 55% in size). The essentials: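 Parallel cytotoxicity read: KeratinoSens HaCaT cells, compound treatment 23 h, viability by CellTiter-Fluor fluorescence 1 h post-reagent.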
For orientation: In qHTS, concentration-response curves come from the screen itself.

The nature of experiment [2]: Nuclear factor erythroid 2-related factor 2/antioxidant responsive element (Nrf2/ARE) small molecule agonists: luciferase reporter gene qHTS assay in human keratinocytes (AID 1919969). Note: nearly all actives have a fitted effect of over 35% in size. For orientation: In a reporter assay the amount or activity of a reporter protein is the signal.
Experiment [3] has as its target Gonadotropin-releasing hormone receptor (Homo sapiens) (UniProt P30968). The experiment can be described thus: Human gonadotropin-releasing hormone receptor (GnRHR) small molecule agonists, calcium flux assay in GnRHR-HEK293 cells (AID 1920063). Note: nearly all actives have a fitted effect of over 35% in size. The essentials: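 Calcium flux, agonist mode, human GnRHR stably integrated in HEK293; dye 1 h at 37 C before compound; Ex/Em=480/540 kinetic read, 3 min; 15 concentrations, triplicate.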
In general terms: A change in cytosolic calcium serves as a functional read-out for many receptors and channels.

Experiment [4] in a line: G protein-coupled receptor (GPCR) small molecule agonists, calcium flux assay: HEK293 wild type cell line counter screen (AID 1920065). Put shortly:
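Non-specific calcium responders were flagged by adding DMSO-dissolved compounds to dye-loaded cells and reading 480/540 nm fluorescence each second for 3 min; ATP served as positive control.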

Experiment [5] is described as follows: p53 small molecule agonists, cell-based qHTS assay with rat liver microsomes (AID 1963578). The essentials:
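With rat liver microsomes and NADPH present (0.5 mg/mL final each), p53RE-bla cells are treated with compound for 16 h at 37 C. LiveBLAzer detection mixture is then applied for 2 h at room temperature in the dark.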

Experiment [6] is described as follows: p53 small molecule agonists, cell-based qHTS assay with human liver microsomes: qHTS cell viability counter screen (AID 1963579). Note: nearly all actives have a fitted effect of over 45% in size. Put shortly:
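In this multiplexed counter screen, the reporter plates were subsequently treated with CellTiter-Glo so that cell viability, reflected by luminescence, could be recorded for p53RE-bla cells dosed 16 h with compounds under microsomal activation (HLM and NADPH).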

Experiment [7] can be described thus: p53 small molecule agonists, cell-based qHTS assay with rat liver microsomes: qHTS cell viability counter screen (AID 1963580). Note: nearly all actives have a fitted effect of over 45% in size. The essentials:
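Cytotoxicity counter screen: intracellular ATP read by CellTiter-Glo luminescence in the p53 reporter wells. HCT-116 p53RE-bla cells were treated for 16 h at 37 C alongside rat liver microsomes and NADPH, each 0.5 mg/mL final.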

Experiment [8] can be described thus: p53 small molecule agonists, cell-based qHTS assay: qHTS cell viability counter screen (AID 1963581). Note: nearly all actives have a fitted effect of over 45% in size. Note: potency is the fitted concentration of half-maximal effect. Put shortly: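 Multiplexed with the reporter read, a CellTiter-Glo step (30 min, room temperature) gauges ATP-based viability of HCT-116 p53RE-bla cells after 16 h compound incubation at 37 C.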
Experiment [9] is described as follows: p53 small molecule agonists, cell-based qHTS assay (AID 1963582; active = well fitted activation curve with a large enough effect in the signal ratio in the repeat runs, not every such curve was filed as active; the % refers to the signal ratio). The essentials:
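Beta-lactamase reporter cells (p53RE-bla) treated with compounds for 16 h at 37 C; FRET substrate, 2 h, room temperature; fluorescence intensity.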

Experiment [10] deals with 5-hydroxytryptamine receptor 2A (Homo sapiens) (UniProt P28223). Put plainly: 5-hydroxytryptamine receptor 2A (HTR2A) small molecule antagonists, cell-based qHTS assay (AID 1963586). Note: nearly all actives have a fitted effect of over 45% in size. The essentials:
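CHO cells stably expressing human HTR2A were plated for 18 h at 37 C, then loaded with calcium dye for 1 h. Compounds were preincubated 5 min at room temperature before DOI (4 nM solution) was added. Kinetic fluorescence was read for 3 min.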

For experiment [11] the target is unchanged. Put plainly: 5-hydroxytryptamine receptor 2A (HTR2A) small molecule agonists, cell-based qHTS assay (AID 1963587). Note: nearly all actives have a fitted effect of over 30% in size. The essentials: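 Kinetic calcium-flux fluorescence (2 min, 1 sec intervals) after compound addition in agonist mode. HTR2A-CHO cells were cultured 18 h, then dye-loaded 1 h at 37 C.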
Experiment [12] addresses Muscarinic acetylcholine receptor M1 (Homo sapiens) (UniProt P11229). The experiment can be described thus: Cholinergic receptor muscarinic 1 (CHRM1) small molecule antagonists, cell-based qHTS assay (AID 1963588). Note: nearly all actives have a fitted effect of over 40% in size. The essentials:
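Compounds were tested at 15 concentrations in three independent runs. Dye-loaded CHRM1-CHO cells were exposed 5 min at room temperature before stimulation by acetylcholine added at 50nM. Intracellular calcium was read kinetically on FDSS for 3 min.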

The target is the same in experiment [13]. Put plainly: Cholinergic receptor muscarinic 1 (CHRM1) small molecule agonists, cell-based qHTS assay (AID 1963589). Note: nearly all actives have a fitted effect of over 35% in size. Put shortly:
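qHTS, 15-point titration, 3 independent runs: compounds pin-transferred onto dye-loaded CHRM1-CHO cells (human M1), calcium fluorescence followed every second to detect agonism.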

A short description of experiment [14]: cAMP Responsive Elements (CRE) small molecule agonists, cell-based qHTS assay (AID 1963590). Put shortly:
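Quantitative HTS for CRE agonists: HEK 293T CRE-bla cells, overnight plating, 3 h compound incubation at 37 C/5% CO2, then 2 h room-temperature LiveBLAzer B/G FRET substrate loading.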

Experiment [15] in a line: cAMP Responsive Elements (CRE) small molecule antagonists, cell-based qHTS assay (AID 1963591; active = well fitted inhibition curve with a large enough effect in the signal ratio in the repeat runs, not every such curve was filed as active; the % refers to the signal ratio). Put shortly: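 Fluorescence intensity from cleaved LiveBLAzer B/G substrate (2 h, room temperature) quantified CRE-bla activity in HEK 293T cells exposed 3 h to compound with 0.25 uM final NKH477.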
Experiment [16] deals with Beta-2 adrenergic receptor (Homo sapiens) (UniProt P07550). Put plainly: Adrenergic beta2 receptor (ADRB2) small molecule antagonists, cell-based qHTS assay (AID 1963592). Note: series mostly up to about 92 µM; nearly all actives have a fitted effect of over 50% in size. Put shortly:
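Assay format: CHO-ADRB2 cells, 18-20hr seeding at 37C/5% CO2, then compound plus 1nM isoproterenol agonist mix for 0.5hr RT. Homogeneous time-resolved fluorescence cAMP detection after 1hr, expressed as 665/615 nm ratio.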

The target is the same in experiment [17]. The experiment can be described thus: Adrenergic beta2 receptor (ADRB2) small molecule agonists, cell-based qHTS assay (AID 1963593).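 Note: CHO cells stably overexpressing human ADRB2.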 The essentials: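 CHO cells stably over-expressing ADRB2 were plated overnight at 37C, then dosed with compounds plus a stimulation mix containing 100uM IBMX and 25uM Ro-20-1724 for 0.5hr at room temperature. cAMP was measured by HTRF competition, 1hr.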

The target in experiment [18] is D(2) dopamine receptor (Homo sapiens) (UniProt P14416). Put plainly: Dopamine D2 receptor (DRD2) small molecule agonists, cell-based qHTS assay (AID 1963594). Note: nearly all actives have a fitted effect of over 35% in size. The essentials: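 cAMP accumulation in DRD2-HEK293 cells measured by HTRF after 1 h detection; compounds added 10 min before NKH477 (200nM […]) forskolin-analogue stimulation, 30 min at room temperature, with Ro20-1724 present at 0.1 mM final.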

Experiment [19] has the same target. Put plainly: Dopamine D2 receptor (DRD2) small molecule antagonists, cell-based qHTS assay (AID 1963595; active = well fitted inhibition curve with a large enough effect in the signal ratio in the repeat runs, with a control signal flat; the % refers to the signal ratio). The essentials:
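DRD2-HEK293; 0.1 mM Ro20-1724; cpd 10 min RT; NKH477 200 nM + quinpirole 12 nM, 30 min RT; HTRF cAMP (cAMP-d2/anti-cAMP cryptate), 665/620 nm ratio after 1 h.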

The target of experiment [20] is KiSS-1 receptor (Homo sapiens) (UniProt Q969F8). The experiment can be described thus: Human kisspeptin (KISS1R) small molecule agonists, calcium flux assay in KISS1R-HEK293 cells (AID 1920064; active = well fitted curve in the direction sought with a large enough effect in the repeat runs; an effect the other way counts as inactive or inconclusive). Put shortly:
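Triplicate 15-concentration series were applied to dye-loaded human KISS1R HEK293 cells, and agonist-evoked calcium fluorescence was captured for 3 min.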

Each structure is given as a SMILES string. Results filed as inconclusive are left out. The source holds several records for some structures; these can differ, active in one and inactive in another. Active and inactive are the calls of the source. Unless noted, calls come from the whole dose curve.

Chain of KiSS-1 receptor (Homo sapiens) (Q969F8 whole entry, looked up): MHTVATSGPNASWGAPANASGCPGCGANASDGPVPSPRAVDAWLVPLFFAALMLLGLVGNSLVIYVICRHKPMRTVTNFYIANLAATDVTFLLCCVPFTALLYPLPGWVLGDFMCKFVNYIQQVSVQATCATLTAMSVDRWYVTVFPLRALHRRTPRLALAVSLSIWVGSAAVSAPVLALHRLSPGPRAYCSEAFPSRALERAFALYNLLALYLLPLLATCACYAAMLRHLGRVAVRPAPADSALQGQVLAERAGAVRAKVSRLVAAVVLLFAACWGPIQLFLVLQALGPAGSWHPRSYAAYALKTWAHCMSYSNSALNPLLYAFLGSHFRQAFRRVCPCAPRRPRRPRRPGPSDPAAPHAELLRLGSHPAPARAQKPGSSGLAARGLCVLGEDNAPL
Chain of D(2) dopamine receptor (Homo sapiens) (P14416 whole entry, looked up): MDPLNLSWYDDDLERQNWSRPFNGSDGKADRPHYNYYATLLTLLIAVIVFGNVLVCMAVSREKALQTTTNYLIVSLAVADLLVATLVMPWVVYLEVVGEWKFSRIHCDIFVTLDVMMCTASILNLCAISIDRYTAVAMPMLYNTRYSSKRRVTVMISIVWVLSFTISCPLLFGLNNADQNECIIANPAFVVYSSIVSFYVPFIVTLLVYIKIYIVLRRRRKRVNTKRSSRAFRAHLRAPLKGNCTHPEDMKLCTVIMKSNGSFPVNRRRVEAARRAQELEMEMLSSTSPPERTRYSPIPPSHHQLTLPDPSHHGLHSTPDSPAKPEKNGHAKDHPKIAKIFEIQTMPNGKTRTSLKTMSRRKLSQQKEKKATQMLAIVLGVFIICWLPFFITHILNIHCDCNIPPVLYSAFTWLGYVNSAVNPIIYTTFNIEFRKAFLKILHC
Chain of Gonadotropin-releasing hormone receptor (Homo sapiens) (P30968 whole entry, looked up): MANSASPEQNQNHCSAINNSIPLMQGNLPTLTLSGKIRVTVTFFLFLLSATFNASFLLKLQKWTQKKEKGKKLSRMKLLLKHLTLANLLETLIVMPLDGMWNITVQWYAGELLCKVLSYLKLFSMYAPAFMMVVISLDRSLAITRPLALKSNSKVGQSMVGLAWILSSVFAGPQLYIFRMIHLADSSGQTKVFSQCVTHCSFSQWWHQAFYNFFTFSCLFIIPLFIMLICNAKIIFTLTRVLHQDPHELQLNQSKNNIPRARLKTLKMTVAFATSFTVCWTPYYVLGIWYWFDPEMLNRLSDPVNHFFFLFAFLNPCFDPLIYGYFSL
Chain of Muscarinic acetylcholine receptor M1 (Homo sapiens) (P11229 whole entry, looked up): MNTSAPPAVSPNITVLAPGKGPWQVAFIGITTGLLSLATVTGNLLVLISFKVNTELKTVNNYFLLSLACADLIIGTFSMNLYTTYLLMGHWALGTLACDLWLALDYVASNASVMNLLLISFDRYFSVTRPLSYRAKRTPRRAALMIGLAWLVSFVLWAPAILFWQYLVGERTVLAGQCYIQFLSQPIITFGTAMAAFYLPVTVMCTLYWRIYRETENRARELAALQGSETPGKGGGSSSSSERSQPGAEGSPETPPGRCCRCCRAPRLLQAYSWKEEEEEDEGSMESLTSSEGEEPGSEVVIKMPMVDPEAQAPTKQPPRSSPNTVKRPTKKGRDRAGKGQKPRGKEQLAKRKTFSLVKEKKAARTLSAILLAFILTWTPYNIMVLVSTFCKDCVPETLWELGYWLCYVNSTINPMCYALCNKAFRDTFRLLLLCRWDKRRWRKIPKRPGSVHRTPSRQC
Chain of 5-hydroxytryptamine receptor 2A (Homo sapiens) (P28223 whole entry, looked up): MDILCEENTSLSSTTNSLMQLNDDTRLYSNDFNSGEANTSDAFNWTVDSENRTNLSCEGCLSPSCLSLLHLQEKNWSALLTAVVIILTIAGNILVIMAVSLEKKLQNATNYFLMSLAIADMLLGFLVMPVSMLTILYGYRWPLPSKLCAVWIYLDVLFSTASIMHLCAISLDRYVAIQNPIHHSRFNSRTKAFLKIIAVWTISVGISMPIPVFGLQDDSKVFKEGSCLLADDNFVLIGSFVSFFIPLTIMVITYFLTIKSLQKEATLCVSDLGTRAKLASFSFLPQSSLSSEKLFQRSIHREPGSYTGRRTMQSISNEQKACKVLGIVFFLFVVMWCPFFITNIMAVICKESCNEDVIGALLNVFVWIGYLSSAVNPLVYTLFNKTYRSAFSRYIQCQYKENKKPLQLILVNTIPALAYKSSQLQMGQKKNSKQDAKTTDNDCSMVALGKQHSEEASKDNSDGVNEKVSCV
Chain of Beta-2 adrenergic receptor (Homo sapiens) (P07550 whole entry, looked up): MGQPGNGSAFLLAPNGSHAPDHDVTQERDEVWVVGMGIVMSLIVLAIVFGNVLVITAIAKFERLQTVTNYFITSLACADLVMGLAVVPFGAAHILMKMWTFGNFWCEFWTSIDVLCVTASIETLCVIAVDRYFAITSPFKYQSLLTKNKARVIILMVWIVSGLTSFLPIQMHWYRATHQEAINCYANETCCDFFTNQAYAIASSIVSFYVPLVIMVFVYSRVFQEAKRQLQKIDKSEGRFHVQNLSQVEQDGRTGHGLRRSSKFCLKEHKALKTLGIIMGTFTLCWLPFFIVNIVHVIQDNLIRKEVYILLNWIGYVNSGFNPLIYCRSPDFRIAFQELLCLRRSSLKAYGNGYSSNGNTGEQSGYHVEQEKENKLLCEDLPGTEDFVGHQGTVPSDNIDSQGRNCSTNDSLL

On to `O=C(O)c1cc(Cl)ccc1Cl`, for which the Potency entry in [1], in experiment [2], in experiment [3], in [4], in [5] and in experiment [6] was “inactive” throughout. Moreover, the Potency entry in experiment [7], in [8], in [9], in experiment [10], in [11] and in experiment [12] was “inactive” throughout. Further, the Potency entry in [13], in experiment [14], in experiment [15], in [16], in experiment [17] and in [18] was “inactive” throughout. The Potency entry in [19] was “inactive”.

Turning to `COc1ccc2c(c1OC)C(=O)O[C@@H]2[C@H]1c2cc3c(cc2CCN1C)OCO3`, the Potency entry in experiment [1], in experiment [2], in [3], in [20], in experiment [5] and in experiment [6] was “inactive” throughout. Besides, the Potency result in experiment [7], in [8], in [9], in experiment [11], in [12] and in [13] was “inactive” throughout. For the same molecule, the Potency entry in experiment [14], in experiment [15], in experiment [16], in [18] and in experiment [19] was “inactive” each time.

For the molecule `CN(C)C(=O)Cl`, the Potency result in [1], in experiment [2], in experiment [3], in [20], in [6] and in experiment [7] was “inactive” throughout. For the same molecule, the Potency entry in [10], in [11], in [12], in [13], in [14] and in experiment [15] was “inactive” throughout. The Potency entry in experiment [16], in experiment [17], in [18] and in experiment [19] was “inactive” in each case. In addition, the Potency in experiment [8] was 45.7 µM (active) and inactive.

Regarding `Oc1cc(Cl)ccc1Cl`, the Potency entry in experiment [1], in experiment [2], in [3], in [20], in [6] and in [7] was “inactive” in each case. The Potency entry in experiment [8], in experiment [9], in experiment [10], in experiment [12], in experiment [13] and in [14] was “inactive” throughout. Further, the Potency result in experiment [15], in [16], in experiment [17], in experiment [18] and in experiment [19] was “inactive” in each case.

In the case of `CNC(=O)O/N=C/C(C)(C)SC`, the Potency result in experiment [1], in [2], in experiment [3], in experiment [20], in [6] and in [7] was “inactive” in each case. Besides, the Potency entry in [8], in [9], in experiment [10], in experiment [11], in experiment [12] and in experiment [13] was “inactive” in each case. The Potency result in [14], in experiment [15], in experiment [16], in [17], in experiment [18] and in experiment [19] was “inactive” each time.

Take `N#CCc1ccccc1`: the Potency result in [1], in experiment [2], in experiment [3], in experiment [4], in [5] and in experiment [6] was “inactive” each time. Further, the Potency result in [7], in experiment [8], in experiment [9], in experiment [10], in experiment [11] and in experiment [12] was “inactive” throughout. Also, the Potency result in [13], in experiment [14], in experiment [15], in [16], in experiment [17] and in [18] was “inactive” throughout. In addition, the Potency result in experiment [19] was “inactive”.
